Activity calls are given as the source filed them.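 The calls were made as follows: active = fluorescence ratio normalized to control raised more than 50% in primary screen plus both repeat runs; inactive = the rest.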
tested on: TRPC4 beta (transient receptor potential cation channel C4), mouse; assay: TRPC4 cation channel opening, retest – cell-based, Fluo4 calcium, HEK293 TRPC4beta/mu-opioid, duplicates, 10 µM, confirmation (AID 2426); details: Fluo4 calcium fluorescence, at 10 µM; active compounds read high;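 as to activation: percent rise of integrated ratio over buffer wells lacking compound which define 0%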

Row | SMILES | outcome | activation
1 | CC1CCCCN1S(=O)(=O)c1ccc(C(=O)N(CCCN(C)C)c2nc3ccc(Br)cc3s2)cc1 (stereo not given) | inactive | 
2 | CC(C)(C)C(=O)NC(=S)NNC(=O)c1ccc(-c2ccccc2)cc1 |  | 257% (active)
3 | CCCOc1ccc(C(=O)NNC(=S)NC(=O)c2ccccc2)cc1 |  | 152% (active)
4 | OCCN1CCN(Cc2cc(Br)cc(Br)c2O)CC1 |  | 199% (active)
5 | c1ccc(Nc2nc(Nc3ccccc3)nc(N3CCNCC3)n2)cc1 |  | 159% (active)
6 | O=c1c2cc(Br)ccc2nc(-c2cccc(C(F)(F)F)c2)n1O |  | 449% (active)
7 | COc1cc(OC)cc(C(=O)NC(=S)NNC(=O)[C@H]2C[C@@H]2c2ccccc2)c1 |  | 162% (active)
8 | c1ccc2c(c1)CCN(c1ncnc3c1[nH]c1ccccc13)C2 | inactive | 
9 | O=C(CCc1ccccc1)NNC(=S)NC(=O)c1ccc(Cl)cc1 |  | 170% (active)
10 | Cc1cccc(C(=O)NNC(=S)NC(=O)c2cccs2)c1 |  | 158% (active)
11 | CN(C)CCCN(C(=O)c1ccc(S(=O)(=O)N2CCCCCC2)cc1)c1nc2ccc(F)cc2s1 |  | 278% (active)
12 | CC[C@@H](C(=O)[C@@H](C)[C@@H](O)[C@H](C)CCc1ccc(C)c(O)c1C(=O)O)[C@H]1O[C@](CC)([C@H]2CC[C@](O)(CC)[C@H](C)O2)C[C@@H]1C |  | 472% (active)
13 | Cc1occc1C(=O)NNC(=S)NC(=O)COc1ccc(Cl)cc1Cl |  | 108% (active)
14 | COc1cc(OC)cc(C(=O)N[C@H](C(=O)OCC(=O)NC(C)c2ccccc2)C(C)C)c1 (stereo not given in full) |  | 118% (active)
15 | O=C(NC(=S)NNC(=O)[C@H]1C[C@@H]1c1ccccc1)c1cccc(F)c1 |  | 213% (active)

From PubChem BioAssay
